Data as given in PubChem BioAssay (NCI).
This is part of a sample that, as a whole, favours compounds with a hit. Of some 79,000 tested, about 15% had one in any assay. Calls of active or inactive are those of the source. Rule as the data show it: active = growth inhibition above about 70%; inactive = the rest.

Assays:
[1] = NCI Yeast Anticancer Drug Screen. Data for the rad50 strain (AID 155);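 also: 0% = growth of vehicle-only cultures of the same strain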; conditions: S. cerevisiae rad50 strain growth inhibition; at 50.0 µM; stronger effect = higher value
Procedure, shortened: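 DNA repair mutant yeast, compound exposure, growth read-out; inhibition is taken relative to vehicle.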

[2] = NCI Yeast Anticancer Drug Screen. Data for the mec2-1 strain (AID 157); conditions: S. cerevisiae mec2-1 strain, at 50.0 µM, stronger effect = higher value
Procedure, shortened: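 Yeast mec2-1 mutant treated with compound. Readout: growth inhibition vs vehicle controls.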

[3] = NCI Yeast Anticancer Drug Screen. Data for the sgs1 mgt1 strain (AID 161);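 also: 0% = growth of cultures given vehicle only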; conditions: S. cerevisiae sgs1 mgt1 strain, at 50.0 µM, stronger effect = higher value
Procedure, shortened: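 Mutant yeast exposed to compound; growth scored against vehicle-only wells.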

[4] = NCI Yeast Anticancer Drug Screen. Data for the cln2 rad14 strain (AID 165);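 also: 0% = growth equal to vehicle treated cultures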; conditions: S. cerevisiae cln2 rad14 strain, at 50.0 µM, stronger effect = higher value
Procedure, shortened: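 cln2 rad14 yeast strain; compound exposure; growth inhibition read vs vehicle controls.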

[5] = NCI Yeast Anticancer Drug Screen. Data for the bub3 strain (AID 167); conditions: S. cerevisiae bub3 mutant strain, at 50.0 µM, stronger effect = higher value
Procedure, shortened: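 In this screen, a yeast mutant lacking normal mitotic checkpoint function is challenged with compound. Relative growth versus vehicle gives the inhibition value.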

[6] = NCI Yeast Anticancer Drug Screen. Data for the mlh1 rad18 strain (AID 175); conditions: S. cerevisiae mlh1 rad18 strain growth inhibition; at 50.0 µM; stronger effect = higher value
Procedure, shortened: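 Yeast w/ defined DNA-repair lesions; compound exposure; growth vs vehicle controls → % inhibition.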

Measured: growth inhibition

O=C1C=Cc2ccccc2/C1=C/c1nc(-c2ccc(Cl)cc2)oc1O
inactive: [1] -3.2% | [2] 7.05% | [3] -8.75% | [4] -1.2% | [5] 6.9% | [6] -13.3%

CCOC(=O)CCC(C(=O)OCC)N1C(=O)c2ccccc2C1=O (stereo not given)
inactive: [1] 1% | [2] 6.75% | [3] 8.25% | [4] 11.8% | [5] 23.8% | [6] -1.7%

Cc1cc2[nH]c3c(C#N)c4c(c(=O)n3c2cc1C)CCCC4
inactive: [1] 10.1% | [2] 18.5% | [3] -7% | [4] 2.75% | [5] -5.85% | [6] -22.1%

O=C(NCCc1ccccc1)c1c(O)c2ccccc2[nH]c1=O
inactive: [1] 5.85% | [2] 11.9% | [3] 23.7% | [4] 18.2% | [5] 14.1% | [6] 10%

COc1ccc(N2C=Nn3c(nc4sc(C)c(C)c4c3=O)C2)cc1
inactive: [1] 7% | [2] 12.9% | [3] 20.9% | [4] -12.3% | [5] 12.9% | [6] -1%

CCc1ccc[n+](-c2ccncc2CC)c1
inactive: [1] -7.9% | [2] -9.55% | [3] -9.15% | [4] -12.9% | [5] 2.8% | [6] -9.8%

Cc1ccc(S(=O)(=O)N/N=C2/C(=O)N(c3ccc(Cl)cc3C)C(=O)C(=O)C2c2nc3ccccc3s2)cc1 (stereo not given)
inactive: [1] 0.85% | [2] 20.7% | [3] 1.85% | [4] 7.5% | [5] -2.1% | [6] 11.2%

CC1(C)C=C(C(Br)c2ccc(Cl)cc2)C(=O)c2ccccc21 (stereo not given)
active: [1] 96.8% | [2] 97.4% | [3] 98.2% | [4] 94.7% | [5] 88.2% | [6] 98.2%

COC(=O)/C=C/c1cccc([N+](=O)[O-])c1
inactive: [1] -3.55% | [2] -2.25% | [3] 20.7% | [4] -48.8% | [5] -0.7% | [6] -18.3%

COP(=O)(OC)C(Cc1cn(C(C)=O)c2ccccc12)C(=O)O (stereo not given)
inactive: [1] -53.3% | [2] -69.5% | [3] -56.8% | [4] -25.1% | [5] -27.4% | [6] -37.5%

O=C(O)CCC(=O)NC(c1ccccc1)(c1ccccc1)c1ccccc1
inactive: [1] -17.4% | [2] -9.45% | [3] -0.15% | [4] -37.1% | [5] 3.2% | [6] 3.1%

CCCCn1cnc2c(SCCNC(=O)N(C)N=O)ncnc21
inactive: [1] 6.3% | [2] -8.25% | [3] 10.3% | [4] -45.3% | [5] 3.5% | [6] -2.05%

COC(=O)C1=C(C)N(NC(=O)c2ccccc2)C(C)(O)C12CCOC2=O (stereo not given)
inactive: [1] 1.25% | [2] -8.35% | [3] 5.85% | [4] -53% | [5] -9.65% | [6] -5.15%

Cc1cc2c(=O)[nH]c(=S)[nH]c2cn1
inactive: [1] 8% | [2] 7% | [3] -11.4% | [4] -0.35% | [5] 6.8% | [6] -3.6%

CCc1ncc(C)[nH]1
inactive: [1] 0.55% | [2] -13.8% | [3] -6.35% | [4] -0.15% | [5] -12.1% | [6] -8.8%

COC(=O)c1[nH]c(=O)[nH]c(=S)c1N
inactive: [1] 7.75% | [2] 21% | [3] -10.6% | [4] -20.6% | [5] -17.8% | [6] -15.8%

COC(=O)C1=C(C(=O)OC)C(C)(C)N=N1
inactive: [1] 14.2% | [2] 6.65% | [3] 12.7% | [4] -1.65% | [5] 16.1% | [6] 3.45%

Clc1ccc(-c2onc3ccc(Br)cc23)cc1
inactive: [1] -6.65% | [2] -12.3% | [3] -1.15% | [4] -17.9% | [5] -0.75% | [6] 8.5%

Cc1nc(C(F)(F)F)cc(=O)[nH]1
inactive: [1] 7.4% | [2] -3.6% | [3] 15.7% | [4] -1.25% | [5] -5.4% | [6] 51%

CCCc1cc(C)cc(N=Cc2ccccc2)c1O
active: [1] 96.6% | [2] 97.6% | [3] 93.8% | [4] 97.8% | [5] 97% | [6] 97.2%

CC1CC(C)(C)C(C[NH-])C1[NH-].[Cl][Pt+2][Cl] (stereo not given)
inactive: [1] 23.8% | [2] 20.5% | [3] 34.3% | [4] 24.1% | [5] 28.9% | [6] 28.1%

CCOC(=O)C(NC(=O)CC(C)C)(NC(C)C)C(F)(F)F (stereo not given)
inactive: [1] -8.45% | [2] -2.25% | [3] -9.4% | [4] -8.1% | [5] -3.45% | [6] -12.9%

CC(=O)OC12c3ccccc3C(c3ccccc31)C1C(=O)N(c3ccccn3)C(=O)C12 (stereo not given)
inactive: [1] -23.6% | [2] -7.4% | [3] 5.9% | [4] 3.35% | [5] 9.9% | [6] 5.6%

COc1ccc(S(=O)(=O)N(C)c2ccccc2)cc1
inactive: [1] 2.9% | [2] -56.8% | [3] -20.6% | [4] 13.3% | [5] 19.1% | [6] 3.5%

O=Cc1ccccc1Cl
inactive: [1] 28% | [2] 12.9% | [3] 16.8% | [4] -15.2% | [5] 10.9% | [6] 13.8%

CCOC(=O)C(Cc1c[nH]c2ccccc12)NC(C)=O (stereo not given)
inactive: [1] 22.2% | [2] 28.6% | [3] 23.6% | [4] -9.9% | [5] 41.9% | [6] 19.2%

Cc1nc([N+](=O)[O-])cn1CC(Cl)Cn1cc([N+](=O)[O-])nc1C
inactive: [1] -4.65% | [2] -12.4% | [3] -18.7% | [4] 9.7% | [5] -25.1% | [6] 14.2%

COc1ccc2ccccc2c1C(Cc1ccccc1)NCCO (stereo not given)
inactive: [1] -17.2% | [2] -20.4% | [3] -2.3% | [4] -4.95% | [5] -0.55% | [6] -2.75%

O=C1N2Cc3c4ccc5c3CN3C(=O)N6Cc7c(ccc(c7CN1C6(c1ccccc1)C23c1ccccc1)OCCOCCNCCOCCO4)OCCOCCNCCOCCO5 (stereo not given)
inactive: [1] -31.1% | [2] -26.2% | [3] -34.2% | [4] 3.4% | [5] -16.2% | [6] -30.1%

Cc1c(C(=O)O)n2cnnc2c2ccccc12
inactive: [1] 22.8% | [2] 4% | [3] -38.1% | [4] 11.9% | [5] -15.8% | [6] 1.5%

CCOc1ccc(/C(Cl)=C(\C=O)c2ccc(OC)c(OC)c2)cc1OCC
inactive: [1] -0.1% | [2] -4.8% | [3] 3.25% | [4] -2.2% | [5] -3.6% | [6] 2.55%

CC1=NN(C(=O)CC(=O)N(C(=O)c2ccccc2Cl)c2ccc(C)cc2)C(=O)C1N=Nc1ccc([N+](=O)[O-])cc1 (stereo not given)
inactive: [1] 46.2% | [2] 29.9% | [3] 47.5% | [4] 27.3% | [5] 54.1% | [6] 46.1%

Cc1c2c(c(C)c3c1C(=O)c1cc4c(cc1C3=O)OCO4)OC(C)O2
inactive: [1] -10.5% | [2] -15.5% | [3] -18.6% | [4] -28.4% | [5] -47.7% | [6] -18.6%

NCCCNCCCCNC(=O)C(O)NC(=O)CC(O)CCCCN=C(N)N (stereo not given)
inactive: [1] -1.45% | [2] -0.6% | [3] -22.7% | [4] 16.8% | [5] -2.85% | [6] -24.1%

Oc1cc(OCCCc2ccc(F)cc2)cc2ccc3ccccc3c12
inactive: [1] 50.5% | [2] 43.5% | [3] 20.8% | [4] -32.5% | [5] 54% | [6] 43.1%

CC(=O)N1C(Nc2nccs2)CCN1c1ccccc1 (stereo not given)
inactive: [1] -43.8% | [2] -64.5% | [3] -21% | [4] 3.1% | [5] -6.75% | [6] -34.2%

CC(=O)[C@H]1CC[C@@H]2[C@]1(C)CC=C1[C@]23C=C[C@]2(C[C@@H](O)CC[C@]12C)C(C(=O)O)C3C(=O)O (stereo not given in full)
inactive: [1] 2.35% | [2] -18% | [3] -39.7% | [4] 4.2% | [5] -13.1% | [6] 7.25%

COC1/C=C/OC2(C)Oc3c(C)c(O)c4c(O)c(c(C=NNC(=O)c5ccc(N)cc5)c(O)c4c3C2=O)NC(=O)/C(C)=C/C=C/C(C)C(O)C(C)C(O)C(C)C(OC(C)=O)C1C (stereo not given)
inactive: [1] -3.55% | [2] 13.5% | [3] -3.25% | [4] -17.6% | [5] -5.3% | [6] 29.4%

O=C1C=C2CCC(c3ccc(O)cc3)CC2CC1 (stereo not given)
inactive: [1] -3% | [2] 7.6% | [3] -1.6% | [4] 7.65% | [5] -0.45% | [6] -8%

CCOC(=O)C(=O)N=Nc1nc2c(O)c3ccccc3c(O)c2s1
active: [1] 78.2% | [2] 87.8% | [3] 83% | [5] 89.2%
inactive: [4] 45.8% | [6] 58.5%
